GDH-TPI counter-1 – GDH-TPI coupling enzyme inhibitors, primary screen, artefact control for M. tuberculosis FBA inhibitor project, biochemical, absorbance, full deck; GDH-TPI coupled enzyme counterscreen, NADH absorbance; inhibition, % at 4.8 µM; 360,000 compounds, 1.2% hits; AID 588335, 2011; in the data active = inhibition above about 30%;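 note: 0% = DMSO wells and 100% = wells lacking the enzyme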
Rv3671c inh – Rv3671c serine protease inhibitors, primary screen, biochemical, fluorescence polarization, M. tuberculosis H37Rv; inhibition, % at 5.96 µM; 320,000 compounds, 0.048% hits; P9WHR9; AID 2606, 2010; in the data active = inhibition above about 38%;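 note: extracellular domain of Rv3671c used as enzyme; 0% = enzyme with DMSO and 100% = no enzyme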
Target sequence (P9WHR9 whole entry, looked up, the tested form may be a part): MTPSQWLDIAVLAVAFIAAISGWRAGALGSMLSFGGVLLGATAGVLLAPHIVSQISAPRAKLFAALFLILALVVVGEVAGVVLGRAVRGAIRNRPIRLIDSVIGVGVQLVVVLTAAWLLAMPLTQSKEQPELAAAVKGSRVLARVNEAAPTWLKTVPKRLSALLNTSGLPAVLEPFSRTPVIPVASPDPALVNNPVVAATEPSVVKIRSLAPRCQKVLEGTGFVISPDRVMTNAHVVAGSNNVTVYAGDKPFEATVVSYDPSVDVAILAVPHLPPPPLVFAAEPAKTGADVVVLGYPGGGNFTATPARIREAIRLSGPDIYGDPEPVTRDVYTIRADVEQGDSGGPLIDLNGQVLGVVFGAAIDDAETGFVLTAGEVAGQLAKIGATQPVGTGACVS
Mtb hypoxia inh – PubChem AID 1159583; M. tuberculosis hypoxia-regulated fluorescent reporter, fluorescence; fluorescence inhibition, % (test concentration not listed); 300,000 compounds, 0.1% hits; in the data active = fluorescence inhibition mostly above about 23%, no sharp cut-off; inactive = mostly below about 17%
Mtb FBA inh – Mtb FBA enzyme inhibitors, primary screen, biochemical, fluorescence, strain H37Rv | 360,000 compounds, 2.3% hits | inhibition, % at 1 µM | Fructose-bisphosphate aldolase (Mycobacterium tuberculosis (strain ATCC 25618 / H37Rv)), … | purified M. tuberculosis FBA, fluorescence read-out;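 note: 0% = vehicle and 100% = reference inhibitor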
FadD28 FP inh – inhibitors of FadD28 bisubstrate probe binding, primary screen, biochemical, fluorescence polarization, single point. 360,000 compounds, 0.22% hits. Mycobacterium tuberculosis FadD28 fatty-acid-AMP ligase. inhibition, % at 12.5 µM; in the data active = inhibition above about 8.5%, passing the limit was not always enough
UGM FP inh – M. tuberculosis UGM enzyme inhibitors, primary screen, biochemical, fluorescence polarization, single point | UDP-galactopyranose mutase (Mycobacterium tuberculosis (strain ATCC 25618 / H37Rv)), … | purified UGM, fluorescence polarization probe displacement | inhibition, % at 10 µM | 320,000 compounds, 0.06% hits | AID 504406, 2011; in the data active = inhibition above about 10%, passing the limit was not always enough
Mtb FBA confirm – M. tuberculosis aldolase blockers, biochemical, fluorescence, strain H37Rv, confirmation; 5,600 compounds, 78% hits; purified M. tuberculosis FBA, fluorescence read-out; shares compounds with Mtb FBA inh; AID 651616, 2012; inhibition, % at 1 µM;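 note: 0% = vehicle wells and 100% = reference inhibitor wells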
GDH-TPI counter-2 – GDH-TPI coupling enzyme inhibitors, artefact control for M. tuberculosis FBA inhibitor project, biochemical, fluorescence, high throughput | shares compounds with Mtb FBA inh | GDH-TPI coupled enzyme counterscreen | inhibition, % at 1 µM | 5,600 compounds, 81% hits; in the data active = inhibition above about 10%
* marks the source's active call; other numbers are inactive results; ? = inconclusive; nt = no result shown; + = active, no number. This is a sample that favours compounds with a hit; in the whole collection about 3.5% have one here. Cut-off read from the data, not from the text of the source, unless noted: active = inhibition above about 27%; inactive = the rest.

SMILES	GDH-TPI counter-1	Rv3671c inh	Mtb hypoxia inh	Mtb FBA inh	FadD28 FP inh	UGM FP inh	Mtb FBA confirm	GDH-TPI counter-2
CCCc1nc2oc3c(NCCN(C)C)ncnc3c2c2c1CCCC2	6	-1	18	22	-8	-4	nt	nt
COc1ccc(S(=O)(=O)Nc2nc3ccccc3nc2Nc2cccc(C(=O)O)c2)cc1	38*	-6	-3	32*	?	5	+	+
CC(=NN(Cc1ccccc1)c1ccccc1)c1cccnc1	nt	nt	3	nt	nt	nt	nt	nt
Cc1c(Br)c(C(=O)NCc2cc3cc(Cl)ccc3[nH]2)nn1C	11	-16	-11	66*	-19	-1	85*	84*
Cc1cccc(NC(=O)c2nc[nH]c2C(=O)NC(Cc2ccccc2)C(=O)OCc2ccccc2)c1 (centres undefined)	nt	nt	4	nt	nt	nt	nt	nt
CCOc1ccc(OCCNC(=O)c2ccc3c(c2)nnn3CC)cc1	3	3	13	2	nt	-7	nt	nt
O=C(NN=C1CCCC1)c1cc(Cl)cc(Cl)c1O	9	7	-2	41*	20*	0	70*	61*
CCCc1cc(=O)oc2cc(C)cc(OCC(=O)NCCCN3CCCC3=O)c12	0	-1	8	66*	-4	1	+	+
CCOC(=O)C1C2COc3ccc(OC)cc3C2N2C(=O)CN(Cc3ccc(C)cc3)C(=O)[C@@]12C (some centres undefined)	nt	nt	13	nt	nt	nt	nt	nt
CC(C)c1nc(NCC2CCCO2)c(C#N)c2c1COC(C)(C)C2 (centres undefined)	8	-2	nt	55*	-5	-3	123*	101*
Cc1cc(=O)n2cccc(O)c2n1	6	-5	12	75*	1	0	+	+
CC(=NNC(=O)c1cccs1)c1ccc2c(c1)OCO2	nt	nt	9	nt	nt	nt	nt	nt
Cc1ccc(CNC(=O)C2(C(F)(F)F)CC(=CCc3ccccc3)CCCO2)o1 (centres undefined)	nt	nt	3	nt	nt	nt	nt	nt
Cc1c(NC(=O)c2ccccc2N)cccc1C(=O)O	-1	-2	3	14	-5	0	nt	nt
O=C(O)CCNc1ccc(NCCC(=O)O)c2c1C(=O)c1ccccc1C2=O	24	18	nt	90*	10*	4	4	3
COc1ccc2oc(C(F)(F)C(F)F)cc(=O)c2c1	14	-12	nt	43*	0	3	75*	52*
CCCCn1c(=O)c(-c2ccccc2)c(O)c2ccccc21	0	-1	6	31*	2	3	112*	92*
COc1ccc(-c2cc(C(=O)NCCCN3CCOCC3)c3cc(C(C)C)ccc3n2)cc1	7	7	9	70*	-4	1	+	141*
N#Cc1nc(-c2cccc3ccccc23)oc1NCCN1CCCCC1	11	-2	9	70*	-1	2	195*	188*
COc1cccc(C(=O)N2CCN(c3ccc(N4CCOCC4)nn3)CC2)c1	-4	-9	-6	29*	0	nt	0	0
S=C1NCC(CC2CCCCC2)N1CCCCC1CCCCC1 (centres undefined)	nt	nt	0	nt	nt	nt	nt	nt
Cc1cc(OC(C)C(=O)NCC(O)c2ccccc2)c2c3c(c(=O)oc2c1)CCCC3 (centres undefined)	6	0	-2	81*	-4	3	169*	131*
O=C(NN=Cc1ccc(N2CCOCC2)o1)c1ccccc1[N+](=O)[O-]	nt	nt	-5	nt	nt	nt	nt	nt
CCOC(=O)CCc1c(C)c2ccc(OCC)c(C)c2oc1=O	nt	1	5	nt	nt	-1	nt	nt
CC1CCCC(C)N1C(=O)COc1ccc(C(=O)N/N=C/c2ccc(C(=O)O)cc2)cc1 (centres undefined)	-1	7	nt	60*	3	-2	120*	97*
SMILES	GDH-TPI counter-1	Rv3671c inh	Mtb hypoxia inh	Mtb FBA inh	FadD28 FP inh	UGM FP inh	Mtb FBA confirm	GDH-TPI counter-2
CCCCc1c(C)c2ccc(OCC(C)=O)cc2oc1=O	3	0	nt	72*	-1	-1	3	6
CC12CCC(C(=O)Nc3cc(Cl)ccc3Cl)(CC1=NO)C2(C)C (centres undefined)	nt	nt	3	nt	nt	nt	nt	nt
Cn1nnc(NC(=S)NC(=O)c2ccc(-c3ccc(Br)cc3)o2)n1	26	-4	-1	2	-4	1	nt	nt
CC(=O)O/N=C1\C(=O)N(Cc2ccc(C)cc2)c2ccccc21	0	nt	nt	-1	-2	nt	nt	nt
O=C(C[n+]1ccccc1)NN=Cc1cc(Br)ccc1F	nt	nt	0	nt	nt	nt	nt	nt
C=COC(=O)CSc1nc(-c2cccs2)ccc1C#N	16	-7	6	30*	-1	1	71*	53*
O=C(CNC(=O)c1cccc(Br)c1)N/N=C/c1ccc2c(c1)OCO2	11	5	nt	33*	-1	1	141*	106*
O=c1oc2ccccc2c2oc3cc(O)c(O)cc3c12	21	-6	7	-1	-1	3	nt	nt
CCc1nc(NCC2CCCO2)c(C#N)c2c1COC(C)(C)C2 (centres undefined)	9	-5	5	71*	-3	2	140*	105*
COc1ccc(-c2ccnc3nc(-n4cccc4)nn23)cc1	11	-9	-7	6	-3	0	nt	nt
CCn1c(=O)c2cc(C(=O)NCCN3CCOCC3)sc2c2ccccc21	25	4	5	75*	-1	-1	198*	162*
O=C(OCc1ccccc1)C(=C(O)c1ccccc1Br)c1ccc(-c2ccccc2)cn1	nt	nt	4	nt	nt	nt	nt	nt
COc1cccc(NC(=O)c2sc3nc(N4CCOCC4)c4c(c3c2N)CCCC4)c1	14	-7	8	29*	-1	-2	48*	45*
Cc1cc(=O)oc2cc(OCC(=O)OCC(=O)Nc3ccc(C(C)C)cc3)ccc12	6	-10	6	29*	-2	-1	86*	69*
Cn1c(=O)c2cc(NC(=O)NCc3ccc(F)cc3)ccc2n1C/C=C/c1ccccc1	2	nt	nt	60*	-3	nt	26	25*
